Measurements as given in ChEMBL document CHEMBL1157539, “Thousands of chemical starting points for antimalarial lead identification” (Nature, 2010).

Experiments:
Format in all cases: functional
Plasmodium falciparum [1] = test: GSK_TCMDC: Inhibition of Plasmodium falciparum 3D7 in whole red blood cells, using parasite LDH activity as an index of growth. Test compounds present at 2uM
Plasmodium falciparum [2] = test: GSK_TCMDC: Inhibition of Plasmodium falciparum Dd2 in whole red blood cells, using parasite LDH activity as an index of growth. Test compounds present at 2uM
HepG2 = test: GSK_TCMDC: Percent inhibition of human HepG2 cell line. Test compounds present at 10uM.

Row | SMILES | Inhibition (Plasmodium falciparum [1]) | Inhibition (Plasmodium falciparum [2]) | Inhibition (HepG2)
1 | CC(C)(C)c1ccc(CN2CCC(NC(=O)c3ccc(-c4cccc(F)c4)s3)CC2)cc1.O=C(O)C(F)(F)F | 92% | 24% | 35%
2 | O=C(O)c1ccc2c(c1)N(C(=O)CNCc1ccc(F)cc1)CC(=O)N2CCCc1ccccc1 | 95% | 0% | 1%
3 | COc1ccc(CNCc2ccc(F)cc2)cc1-c1ccc(S(=O)(=O)NCCN2CCCC2)c(C)c1.O=C(O)C(F)(F)F | 98% | 56% | 55%
4 | CCCCNC(=O)[C@H](CC1CCCCC1)NC(=O)c1ccc(O)c(-c2cccc(C(F)(F)F)c2)c1 | 98% | 86% | 0%
5 | FC(F)(F)c1ccc2[nH]c(-c3cccc(-c4ccc(CNCCN5CCNCC5)cc4)c3)nc2c1.O=C(O)C(F)(F)F | 96% | 0% | 17%
6 | CCN(CC)CCCNc1nccc(N(C)c2ccc(NC(=O)Nc3cc(C(F)(F)F)ccc3F)cc2)n1.O=C(O)C(F)(F)F | 94% | 19% | 96%
7 | O=C(Nc1ccc(CN2CCN(S(=O)(=O)c3cccc(Cl)c3)CC2)cc1)c1cccs1.O=C(O)C(F)(F)F | 84% | 41% | 9%
8 | Cc1nc(NC2=NCN(CCCN3CCOCC3)CN2)nc2c(C)cccc12 | 89% | 62% | 17%
9 | CCn1ncc2c(N3CCCC3=O)cc(C(=O)N[C@@H](Cc3ccccc3)[C@H](O)CNC(C)(C)c3cccc(C(F)(F)F)c3)cc21 | 98% | 99% | 10%
10 | COc1ccc(Nc2nccc(N3CCC(NC(=O)Nc4cccc(OC)c4)C3)n2)cc1 (stereo not given) | 99% | 48% | 23%
11 | CCCCc1ccc(C(=O)Nc2ccc3nc(N4CCN(CC)CC4)cc(C)c3c2)cc1 | 91% | 13% | 32%
12 | CCN(CC)CCN(Cc1ccc(-c2ccc(C(F)(F)F)cc2)cc1)C(=O)Cn1c(CCc2cccc(F)c2F)nc(=O)c2cc(F)c(F)cc21.O=C(O)C(O)C(O)C(=O)O | 100% | 56% | 41%
13 | CC1CN(Cc2cccc(F)c2)CCN1c1ccc(NC(=O)c2cccs2)cc1.O=C(O)C(F)(F)F (stereo not given) | 96% | 96% | 0%
14 | Cn1cccc1C(=O)Nc1cccc(-c2nn3ccccc3c2-c2ccnc(Nc3ccc4c(c3)OCCO4)n2)c1 | 95% | 27% | 12%
15 | CC(CCCCC(=O)Nc1ccc(C(F)(F)F)cc1)NCC(O)c1cccc(Cl)c1 (stereo not given) | 99% | 92% | 51%
16 | O=C(/C=C/c1ccc(Cl)c(Cl)c1)NCCCCCN1CCCC(C(=O)Nc2ccc(Cl)cc2)C1 (stereo not given) | 98% | 0% | 35%
17 | O=C(Nc1ccc(-c2cccc(-c3nc4ccccc4[nH]3)c2)cc1)Nc1ccc2c(c1)OCO2 | 100% | 65% | 55%
18 | O=C(/C=C/c1cccc(Cl)c1)N1CCC(C(O)CN2CCC3(CC2)CN(C(=O)/C=C/c2cccc(Cl)c2)c2ccccc23)CC1 (stereo not given) | 91% | 38% | 34%
19 | CCCN1CCN(CCCNC(=O)c2cc3c(Cl)nc4ccc(C)cc4c3s2)CC1 | 97% | 27% | 18%
20 | Cc1cc(NCCC(=O)Nc2ccccc2)nc(NCCc2cccnc2)n1.O=C(O)C(F)(F)F | 84% | 4% | 0%

Row | SMILES | Inhibition (Plasmodium falciparum [1]) | Inhibition (Plasmodium falciparum [2]) | Inhibition (HepG2)
21 | O=C(Nc1cccc(-c2cccc(-c3nc4cc(C(F)(F)F)ccc4[nH]3)c2)c1)c1cccnc1 | 100% | 70% | 57%
22 | CCCC(=O)Nc1ccc(OCCN(Cc2ccccc2OC(F)(F)F)c2ccc(C(F)(F)F)c(C#N)c2)cc1 | 85% | 97% | 0%
23 | O=C(Nc1ccnc(-c2cccnc2)n1)c1cc(C(F)(F)F)cc(C(F)(F)F)c1 | 95% | 12% | 22%
24 | Oc1cc2c(cc1CN1CCN(Cc3cccs3)CC1)CCC2 | 99% | 91% | 10%
25 | Cc1ccccc1C1CCN(C2CCC(NC(=O)c3cc4cc(C(C)C)ccc4[nH]3)CC2)CC1 (stereo not given) | 99% | 100% | 100%
26 | Cc1ccc(NCc2cccc(F)c2)cc1S(=O)(=O)N[C@@H]1CCN(C#N)C1 | 89% | 83% | 13%
27 | COc1ccc(Nc2ncc3c(-c4cccc(NC(=O)Cc5cccnc5)c4)c[nH]c3n2)cc1OC | 98% | 85% | 27%
28 | Cc1cccc2nc(-c3cccc(-c4ccc(NC(=O)c5cccc(C(N)=O)c5)cc4)c3)[nH]c12 | 100% | 61% | 25%
29 | O=C(O)C(F)(F)F.OC1CCCN(Cc2cccc(-c3ccc(-c4nc5ccccc5[nH]4)cc3)c2)C1 (stereo not given) | 85% | 16% | 25%
30 | C=CCOC(=O)N1CCC(CNCc2ccc(-c3cccc(-c4nc5ccccc5[nH]4)c3)cc2)C1.O=C(O)C(F)(F)F (stereo not given) | 100% | 50% | 39%
31 | O=C(Nc1ccc(N2CCNCC2)nc1)c1oc(-c2ccccc2)nc1C(F)(F)F | 100% | 62% | 7%
32 | COc1cc(N(Cc2ccc(F)cc2)C(=O)c2ccc(-c3ccccc3)cc2)ccc1OCCN1CCCC1.Cl | 93% | 4% | 11%
33 | CCc1cc2c(=O)c(-c3nc(C)cs3)c([C@H](N)Cc3ccc(O)cc3)oc2cc1O.O=C(O)C(F)(F)F | 100% | 19% | 11%
34 | COc1ccc(-c2ccc(CNCc3ccsc3)cc2)cc1S(=O)(=O)NCCN1CCCC1.O=C(O)C(F)(F)F | 94% | 30% | 22%
35 | COc1c(C2CCN(CCN3CCC(CNC(=O)c4ccc(-c5ccc(C#N)cc5)cc4)CC3)CC2)ccc2c1CCCC2 | 100% | 100% | 96%
36 | COc1ccc(Nc2cc(C)c3cc(NC(=O)c4ccncc4)ccc3n2)cc1 | 98% | 26% | 0%
37 | COC(=O)Nc1cc(C(F)(F)F)ccc1N1CCC(CNS(=O)(=O)c2ccc(OC)cc2)CC1 | 99% | 95% | 13%
38 | O=C(/C=C/c1ccc(Cl)c(Cl)c1)NCCCCCN1CCCC(CNS(=O)(=O)c2ccc(F)cc2)C1 (stereo not given) | 91% | 7% | 56%
39 | Cc1nc2nc(N)nc(N)c2c(C)c1Cc1cccc(F)c1.Cl | 96% | 1% | 65%
40 | O=C(NCC1CCC(CNCCc2ccccc2)CC1)Nc1ccc(Cl)c(Cl)c1 (stereo not given) | 96% | 0% | 24%

Row | SMILES | Inhibition (Plasmodium falciparum [1]) | Inhibition (Plasmodium falciparum [2]) | Inhibition (HepG2)
41 | O=C(COc1cccc([N+](=O)[O-])c1)Nc1ccc(-c2nc3ccccc3[nH]2)cc1 | 99% | 5% | 12%
42 | O=C1C[C@@H]([S+]([O-])Cc2nccs2)N1CCOCCCCCCc1ccc(Cl)cc1 (stereo not given in full) | 91% | 0% | 0%
43 | O=C(Nc1ccc(Cl)c(Cl)c1)N1CCC(NCc2cccc([N+](=O)[O-])c2)CC1.O=C(O)C(F)(F)F | 97% | 12% | 8%
44 | COc1ccc(CN2CCC(CNCCc3ccccc3Oc3ccccc3)CC2)cc1.O=C(O)C(F)(F)F | 85% | 56% | 99%
45 | O=C(O)C(F)(F)F.OCCN1CCN(Cc2ccc(-c3cccc(-c4nc5cc(C(F)(F)F)ccc5[nH]4)c3)cc2)CC1 | 99% | 83% | 29%
46 | CCCCCN1CCCC1CNS(=O)(=O)c1ccc(C(=O)Nc2ccc(C(F)(F)F)cc2)cc1.O=C(O)C(F)(F)F (stereo not given) | 87% | 0% | 19%
47 | CCc1cccc2c(C#N)cn(CC(=O)NCCc3ccccc3)c12 | 95% | 64% | 1%
48 | Oc1ccc2[nH]c(-c3ccc(F)cc3F)nc2c1CN1CCC(O)(c2ccccc2)CC1 | 96% | 70% | 16%
49 | SC(=Nc1ccc2c(c1)OCCO2)NN=Cc1ccccn1 | 82% | 33% | 55%
50 | Fc1ccc2[nH]c(-c3cccc(-c4cccc(CNCCN5CCNCC5)c4)c3)nc2c1.O=C(O)C(F)(F)F | 94% | 4% | 18%
51 | CCCc1cc(Cc2cnc(N)nc2N)cc(OC)c1OC | 87% | 4% | 2%
52 | N=C(N)NN=CC(=O)Nc1ccc(Cl)cc1.O=S(=O)(O)O | 100% | 2% | 5%
53 | O=C(NCC1CCC(CNCCCc2ccccc2)CC1)c1cc(Cl)cc(Cl)c1 (stereo not given) | 89% | 13% | 58%
54 | O=C(O)C(F)(F)F.OC1CCCN(Cc2ccc(-c3ccc(-c4nc5cc(F)ccc5[nH]4)cc3)cc2)C1 (stereo not given) | 100% | 79% | 55%
55 | COc1ccccc1C1CCN(Cc2csc(NC(=O)c3ccc(-c4ccc(C(F)(F)F)cc4)cc3)n2)CC1 | 85% | 23% | 62%
56 | Cl.N#Cc1ccc2c(c1)CN(CCCCNC(=O)c1ccc(-c3ccccc3)cc1)CC2 | 96% | 10% | 0%
57 | CC(C)(C)n1nnnc1C(c1cccnc1)N(Cc1ccccc1)Cc1ccc(Cl)cc1 (stereo not given) | 96% | 17% | 0%
58 | Cn1nccc1C(=O)NCCNCc1ccc(-c2ccc(-c3nc4cc(C(F)(F)F)ccc4[nH]3)s2)cc1.O=C(O)C(F)(F)F | 100% | 99% | 48%
59 | O=C(O)C(F)(F)F.O=c1[nH]ccc2nc(N[C@@H]3CCNC3)nc(Nc3cc(Cl)cc(Cl)c3)c12 | 100% | 99% | 99%
60 | O=C(Nc1ccc(Cl)cc1F)NC1CCN(CCCCCNC(=O)C2CC2c2ccc(Cl)c(Cl)c2)CC1 (stereo not given) | 100% | 27% | 46%
